Screening data deposited in PubChem by Sanford-Burnham Center for Chemical Genomics.
This is a sample that favours compounds with a hit; in the whole collection about 28% have one here.
CYP2C9 inhib: human CYP2C9 inhibition; CYP2C9 Supersomes, luciferin-H conversion, luminescence; inhibition, % at 5 µM; actives 20% (n = 96,000);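 active means blocking of liver enzyme CYP2C9 beyond about 50% at 5 µM, limit read from the data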
CYP2C19 inh: human CYP2C19 inhibition. AID 778. CYP2C19 Supersomes, luciferin-H EGE luminescence, 30 min. actives 21% (n = 96,000). inhibition, % at 5 µM. P33261;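 active means CYP2C19 inhibition above a set limit at 5 µM in the primary screen, cut at about 50% in these data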;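 further: plate controls were negative control wells for no effect and 2.5 mM tranylcypromine positive control for full effect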
Target sequence (P33261 whole entry, looked up): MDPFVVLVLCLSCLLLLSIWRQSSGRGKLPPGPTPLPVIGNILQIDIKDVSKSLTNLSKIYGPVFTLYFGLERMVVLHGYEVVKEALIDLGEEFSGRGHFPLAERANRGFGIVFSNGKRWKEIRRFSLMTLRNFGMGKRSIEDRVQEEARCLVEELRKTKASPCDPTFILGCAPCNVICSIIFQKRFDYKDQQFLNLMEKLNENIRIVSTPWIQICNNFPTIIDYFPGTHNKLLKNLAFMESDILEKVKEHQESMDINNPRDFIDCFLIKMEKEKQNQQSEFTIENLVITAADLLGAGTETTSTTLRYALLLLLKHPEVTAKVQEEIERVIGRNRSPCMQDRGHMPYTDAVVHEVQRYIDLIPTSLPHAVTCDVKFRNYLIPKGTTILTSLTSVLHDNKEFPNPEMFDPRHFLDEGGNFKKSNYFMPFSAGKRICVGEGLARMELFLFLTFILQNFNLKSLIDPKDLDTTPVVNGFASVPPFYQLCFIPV
CYP2C19 act: cytochrome P450 2C19 (human) activation. activation factor at 5 µM. recombinant CYP2C19, luciferin-H EGE luminescence; hits give high values; 0 = fully inhibited enzyme, 1 = untreated enzyme. AID 1025. 96,000 tested, under 10 active;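 active means activation factor of at least 2 at 5 µM in the primary screen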;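 further: 0 = wells with 2.5 mM tranylcypromine and 1 = vehicle-only wells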
Mac1 fbg inh: blocks human CD11b/CD18 adhesion to fibrinogen. P05107+P11215. K562 CD11b/CD18 adhesion to fibrinogen, ATPlite luminescence; Mn2+ added to activate the integrin. inhibition, % at 10 µM. actives 0.54% (n = 93,000). AID 1497;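 active means primary inhibition of 50% or more at 10 µM, then 40% or more on retest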
CYP2C9 activ: CYP2C9 (human) activation; P11712; recombinant CYP2C9, luciferin-H conversion, luminescence; hits give high values; factor 1 = untreated enzyme, 0 = blocked; activation factor at 5 µM; actives 1.4% (n = 96,000);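 active means activation factor of 2 or more for CYP2C9 at a 5 µM dose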;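 further: 0 = sulfaphenazole-blocked wells and 1 = vehicle-only wells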
Mac1 fbg enh: increases human CD11b/CD18 adhesion to fibrinogen | P05107+P11215 | activation, % at 10 µM | actives 0.07% (n = 93,000) | K562 CD11b/CD18 adhesion to fibrinogen, ATPlite luminescence | AID 1499;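 active means 10 µM primary screen giving 50% or more activity, confirmed by 40% or more on retest at that dose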
* marks the source's active call; other numbers are inactive results; · = no result given.

SMILES	CYP2C9 inhib	CYP2C19 inh	CYP2C19 act	Mac1 fbg inh	CYP2C9 activ	Mac1 fbg enh
COC(=O)c1ccc(C)c(NC(=O)CCSc2ccc(Cl)cc2)c1	39	49	0.5	-7	0.6	-3
COc1ccccc1-c1nnc(SCC(=O)NC2CCCCC2)o1	-93	54*	0.5	-6	1.9	0
CN(C)/C=C1\C(=O)N(c2ccc([N+](=O)[O-])cc2)N=C1c1ccccc1	28	13	0.9	-21	0.7	0
C=C(C)COc1ccc(-c2nc(N)ncc2Oc2ccccc2OCC)c(O)c1	92*	80*	0.2	-29	0.1	18
CCOc1ccccc1-c1nc(-c2ccncc2)no1	-37	78*	0.2	-3	1.4	-1
Cc1ccc(S(=O)(=O)Nc2ccc(-c3nnc(SCC#N)n3C)cc2)cc1	28	8	0.9	-9	0.7	4
Cc1cccc(N2CCN(C(=O)Cn3sc4nc(C)cc(C)c4c3=O)CC2C)c1 (stereo unspecified)	54*	26	0.7	22	0.5	-6
O=C(COC(=O)C1(c2ccc(F)cc2)CCCC1)Nc1ncc(C(F)(F)F)cc1Cl	·	·	·	79	·	-4
COc1ccc(C2CC(C(F)(F)F)n3ncc(C(=O)Nc4cccc(O)c4)c3N2)cc1OC (stereo unspecified)	50*	19	0.8	·	0.5	·
O=C(COc1ccc(Cl)cc1)Nc1ccc2oc(-c3ccncc3)nc2c1	62*	52*	0.5	-25	0.4	26
Cc1cccc(C)c1N(CC(=O)Nc1cccc(N(C)S(C)(=O)=O)c1)S(C)(=O)=O	58*	35	0.6	-1	0.4	-3
COCCN1CN(S(=O)(=O)c2ccccc2)c2nc3ccccc3nc21	63*	83*	0.2	-14	0.4	6
CCc1nnc(NC(=O)CSc2nnc(-c3c[nH]c4ccccc34)n2CC)s1	57*	24	0.8	0	0.4	-5
COc1ccc(/C=N/NC(=O)c2cc(-c3ccc(C)cc3C)nc3ccccc23)cc1COC(C)=O	74*	47	0.5	·	0.3	·
CCOC(=O)C1CCCN(C(=S)Nc2cc(C)cc(C)c2)C1 (stereo unspecified)	13	70*	0.3	4	0.9	4
Cc1cc(NC(=O)c2sccc2C)n(-c2cccc(Cl)c2)n1	52*	96*	0	-1	0.5	-1
Cc1cc(=O)oc(C)c1C(=O)NCC1COc2ccccc2O1 (stereo unspecified)	55*	17	0.8	-14	0.5	3
CCOc1ccc(NCc2cc3c(C(C)(C)C)nn(-c4ccccc4)c3[nH]c2=O)cc1	59*	15	0.8	11	0.4	-2
Cc1ccc(C2CC(C(F)(F)F)n3nc(C(=O)NCc4ccco4)cc3N2)cc1 (stereo unspecified)	5	36	0.6	0	0.9	-2
COc1ccc(Br)cc1S(=O)(=O)N(CC(=O)N1CCOCC1)c1ccccc1	68*	56*	0.4	12	0.3	-3
Cc1cn(C(=O)CN2C(=O)c3ccccc3C2=O)c(C)n1	-7	-11	1.1	-5	1.1	-1
CCCCCC(=O)N1CCCC(c2nc(-c3ccc(OC)cc3)no2)C1 (stereo unspecified)	67*	64*	0.4	·	0.3	·
C=CCNC(=S)NNC(=O)C(CCC(C)C)CC(C)O (stereo unspecified)	11	-6	1.1	2	0.9	1
Cc1sc(NC(=O)CSc2nnnn2C2CCCCC2)c(C#N)c1C	12	4	1	-24	0.9	-3
Cc1ccccc1C1CC(c2ccccc2OC(F)F)Nc2ncnn21 (stereo unspecified)	60*	75*	0.2	-16	0.4	4
SMILES	CYP2C9 inhib	CYP2C19 inh	CYP2C19 act	Mac1 fbg inh	CYP2C9 activ	Mac1 fbg enh
CCC(C)C(NC(=O)OC(C)(C)C)C(=O)NC(C(=O)N1CCCC1C(N)=O)C(C)CC (stereo unspecified)	-3	4	1	-6	1	3
CCOc1ccccc1NC(=O)CN(C)S(=O)(=O)c1ccc(OC)c(C)c1	-20	99*	0	27	1.2	4
CCN(CC)S(=O)(=O)c1cccc(-c2nnc(SCC(=O)NC3CCCCCCC3)n2N)c1	79*	52*	0.5	-3	0.2	-2
C/C(=N\NC(=O)C1COc2ccccc2O1)c1cccs1 (stereo unspecified)	30	80*	0.2	-5	0.7	-2
C=CCn1c(=O)c2ccccc2n2c(SCc3nc4ccccc4s3)nnc12	37	62*	0.4	5	0.6	-1
C=CCNC(=O)CN(c1cccc(Br)c1)S(C)(=O)=O	-28	12	0.9	8	1.3	0
O=C(CCCn1c(=O)c2sccc2n(CC(=O)NCc2ccco2)c1=O)NCc1ccco1	20	8	0.9	-5	0.8	0
COc1nnc(-c2ccc(N3CCCCC3)c(NC(=O)C3CCCCC3)c2)c2ccccc12	40	24	0.8	67	0.6	-7
N#Cc1c(N)nc2c3c(sc(=N)c2c1N)NC(=O)CC3c1c(F)cccc1Cl (stereo unspecified)	-4	-14	1.1	5	1	1
CCOc1ccccc1NC(=O)CSc1nnc(-c2ccccn2)n1Cc1ccco1	79*	72*	0.3	40	0.2	-6
CNS(=O)(=O)c1cccc(C(=O)OCC(=O)N2CCc3ccccc3C2)c1	-70	33	0.7	-21	1.7	6
O=C(NCCOC(=O)c1cccs1)c1cccnc1	33	61*	0.4	-18	0.7	-1
CCOC(=O)c1c(NC(=O)C(=O)N/N=C/c2ccccc2O)sc2c1CCCCC2	·	·	·	4	·	26
Cc1ccnc(N/N=C/c2ccccc2)n1	·	·	·	-7	·	-2
Cc1ccc2nc(SCc3nnc(-c4ccccc4)o3)[nH]c2c1	51*	30	0.7	·	0.5	·
COc1ccc(C2(C(=O)NCc3ccco3)CCCC2)cc1OC	-3	23	0.8	·	1	·
CCOC(=O)CSc1nnc(CSc2nc3ccccc3c(=O)[nH]2)n1-c1ccccc1	48	21	0.8	6	0.5	-4
COc1cccc(C(=O)Nc2ccc(N3CCN(S(C)(=O)=O)CC3)cc2)c1	-9	-10	1.1	-40	1.1	-2
CCn1ncc2c(OCc3ccc(C#N)cc3)cc(C)nc21	63*	64*	0.4	26	0.4	-3
COc1ccc2c(c1)CCc1sc(NC(=O)c3ccco3)nc1-2	99*	94*	0.1	-2	0	5
